Shown is part of a subset that was picked to be rich in hits.
ERK EGF inh – inhibitors of EGF-stimulated ERK signaling pathway | Potency, µM (doses to about 11.5 µM), hits mostly inhibitors | 0.41% of 130,000 active | HEK293-V1b, EGF-stimulated phospho-ERK AlphaScreen | AID 1454; active = well fitted inhibition curve with a large enough effect; also: nearly all actives have a fitted effect of over 55% in size
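HEK293 cells stably expressing V1b receptor, serum-reduced (1% FBS) overnight, got compound for 30 min at 37C, then 25 nM EGF for 5 min. Lysate phospho-ERK read by AlphaScreen SureFire; AC50 from Hill fits.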
Hits are given with their value; n = inactive.

SMILES	ERK EGF inh
COc1ccc(C(=O)/C=C/Nc2ccc([N+](=O)[O-])cc2)cc1	n
Cc1ccc(Nc2nc(N)c([N+](=O)[O-])c(NCc3ccco3)n2)cc1C	n
CCSc1ccc(C(=O)Nc2cccc(C)n2)cc1[N+](=O)[O-]	n
COc1ccc(CCNC[C@@H](O)c2ccc(O)cc2)cc1OC	n
O=C(Nc1ccc2cn[nH]c2c1)c1ccccc1F	n
COc1ccc2cc(C(C)CO)ccc2c1 (stereo not given)	n
N#CC1(c2ccccc2)CCC(=O)N1Cc1ccccc1 (stereo not given)	n
CCOC(=O)c1c(NC(=O)c2ccc(C)cc2)sc2c1CC(C)(C)NC2(C)C	n
CN(Cc1ccco1)c1ncnc2ccc(-c3ccc4c(c3)OCO4)cc12	n
COc1ccc(C(=O)/C=C/c2ccc(N3CCCCC3)c([N+](=O)[O-])c2)cc1	32µM
Cc1ccc(NC(=O)CSc2nc3[nH]ncc3c(=O)[nH]2)c(C)c1	n
COC(=O)c1ccc(C(NC(=O)OCc2ccccc2)/C(C)=C/[C@@H](C)C(=O)NCc2cccnc2)cc1 (stereo not given in full)	n
COc1ccc(CCNC(=O)COc2ccc(C)nc2[N+](=O)[O-])cc1	n
CN1\C(=C/C=C/C=C/C=[N+](C)C)C(C)(C)c2ccccc21	16µM
O=C1C=C(O)c2c(O)cccc2C1=O	n
CCOC(=O)C1=C(O)C(=O)N(c2ccc(S(N)(=O)=O)cc2)C1c1ccc([N+](=O)[O-])cc1 (stereo not given)	n
COC(=O)c1cc(C(=O)OCC(=O)N2c3ccccc3NC(=O)C2(C)C)cc([N+](=O)[O-])c1	n
O=[N+]([O-])c1cc(C(F)(F)F)cc([N+](=O)[O-])c1NN=C1CCCCC1	17.8µM
Cc1ccc(/C=C2\SC(=S)N(CCCC(=O)NNC(=O)c3ccccc3O)C2=O)cc1	n
COc1ccccc1NC(=S)N(c1ccccc1)C(C)C	n
CCCCCC1=C2CNC(Cc3ccccc3)(C(=O)OC)C=C2C(C)C1=O (stereo not given)	n
O=C(N/N=C/c1ccc([N+](=O)[O-])o1)C(O)c1ccccc1 (stereo not given)	n
N#CCCCSc1nnnn1-c1cc(C(F)(F)F)cc(C(F)(F)F)c1	n
CCOc1ccccc1C(=O)NCCC(=O)O	n
C=C(C)CNC(=S)Nc1cccc(N)n1	n
SMILES	ERK EGF inh
CC(=O)NCCNc1nc(-c2ccc(N(C)C)cc2)nc2ccccc12	n
Cc1cc(C(=O)NC2Cc3ccccc3C2)c(C)o1	n
CC(=O)OC1CCC2(C)C(=CCC3C2CCC2(C)C3C[C@@H]3O[C@]32C(C)=O)C1 (stereo not given in full)	n
CCOc1ccccc1/C=C/C(=O)c1ccc(Cl)cc1	n
CC(Cc1ccc(O)c(O)c1)(NN)C(=O)O (stereo not given)	n
COc1cc([N+](=O)[O-])cc(/C=N/NC(=O)CC#N)c1O	n
Nc1nc(C23CC4CC(CC(C4)C2)C3)[nH]c(=O)n1	n
COc1ccc(CCN2C(=O)CC(NC34CC5CC(CC(C5)C3)C4)C2=O)cc1OC (stereo not given)	n
COc1ccc(Nc2ccnc(Nc3ccc(OC)cc3)n2)cc1	35.5µM
Cc1cccc2cc(/C=N/NC(=O)c3ccccc3O)c(Cl)nc12	20µM
COc1ccccc1/C=C/C(=O)/C=C/c1ccccc1O	35µM
O=c1c2ccccc2c(C=Nc2ccc(O)cc2)c(O)n1-c1nccs1	n
CC1(C)O[C@@H]2C[C@H]3[C@H]4C[C@H](F)C5=CC(=O)CC[C@]5(C)[C@@H]4[C@H](O)C[C@]3(C)[C@]2(C(=O)CO)O1	n
O=C(Nc1ccc(S(=O)(=O)N2CCCC2)cc1)c1ccc(OCC2CCCO2)cc1 (stereo not given)	n
COC(CNC(=O)c1cccnc1)OC	n
C/C(=N\NC(=O)c1cc(-c2ccncc2)nc2ccccc12)c1ccc(N2CCOCC2)cc1	n
CC(C)CN1CC[C@@]2(CCCN(C(=O)c3cnccn3)C2)C1	n
COc1ccc2nc3ccccc3nc2c1N	28µM
CCCC(=O)N1c2ccccc2C(=C2SC(C(=O)OC)=C(C(=O)OC)S2)C(=S)C1(C)C	12.6µM
CCOc1ccc(-c2csc(/C(C#N)=C\c3ccc(O)c([N+](=O)[O-])c3)n2)cc1	13µM
O=C(c1ccncc1)N1CCC2(CCN(Cc3nccs3)CC2)CC1	n
CN(C)c1ccc(NC2=C(Cl)C(=O)c3ccccc3C2=O)cc1	14.1µM
Oc1ccc2ccccc2c1CN1CCN(c2ccccc2F)CC1	n
CCN(CC)c1ccc(N=Nc2ncn[nH]2)cc1	n
NNC(=O)c1ccc2c(c1)S(=O)(=O)NNC2=O	n
SMILES	ERK EGF inh
CCCCN(C)CCNC(=O)c1ccc(Cn2c(=S)[nH]c3ccc(Br)cc3c2=O)cc1	n
O=C(Nc1ccccc1N1CCOCC1)c1ccc2nc[nH]c2c1	n
CC1(C)CC[C@]2(C(=O)O)CC[C@]3(C)C(=CCC4[C@@]5(C)CC[C@H](O)C(C)(C)[C@@H]5CC[C@]43C)C2C1 (stereo not given in full)	n
Cc1nc(NCc2ccccc2)c2nc(-c3ccccc3)n(CC3CCN(C)CC3)c2n1	n
Cc1cc(Cl)ccc1OCC(=O)N1CCCN(C(=O)COc2ccc(Cl)cc2C)CC1	32µM
NC(=O)Cc1nc2scc(-c3ccccc3)c2c(=O)[nH]1	n
COc1cccc(Cn2c(=O)c(-c3cccc(C#N)c3)nc3cnc(Nc4ccccc4)nc32)c1	n
CC(=O)OC1COC(OC2C(O)C(C)OC(OC3C(OC4CCC5(C)C(CCC6(C)C5CC=C5C7CC(C)(C)CCC7(C(=O)O)CCC56C)C4(C)CO)OCC(O)C3O)C2O)C(O)C1OC(C)=O (stereo not given)	20µM
Oc1ccc2ccccc2c1N=Nc1ccccc1F	14.1µM
CN1CC[C@@]23c4ccccc4N[C@H]1[C@]21CCN(C)[C@@H]3Nc2ccccc21	n
NC(=O)c1ccc(N2CCCCCC2)c([N+](=O)[O-])c1	n
C1CCN2C[C@@H]3C[C@@H](CN4CCCC[C@H]34)[C@H]2C1	n
COc1ccc(-c2csc(NC3=NCCCCC3)n2)cc1	n
COC(CNC(=O)c1ccc2c3c(onc13)-c1ccccc1C2=O)OC	35µM
C[C@H]1[C@H](C)CC[C@]2(C(=O)O)CC[C@]3(C)C(=CCC4[C@@]5(C)CC[C@H](O)C(C)(C)[C@@H]5CC[C@]43C)[C@H]12 (stereo not given in full)	n
CCN(CC)C(=O)c1cccc2c1C(=O)c1ccccc1-2	n
CC1=NN(c2cccc(C(=O)O)c2)C(=O)/C1=C\C=C\c1ccco1	n
O=C(Nc1ccc2cn[nH]c2c1)c1c(Cl)cccc1Cl	n
CC(=O)Nc1ccc(NC2=C(Cl)C(=O)c3ccccc3C2=O)cc1	n
CCN(CC)c1ccc(/C=C2/SC(=O)N(C(C)C)C2=O)o1	28.2µM
Cc1cccc(NC(c2ccc(C)s2)c2ccc3ccc(C)nc3c2O)n1 (stereo not given)	n
Cc1cccc2cc(/C=N/NC(=O)c3ccncc3)c(Cl)nc12	n
O=C(Oc1ccc(NC2=C(Cl)C(=O)c3ccccc3C2=O)cc1)c1ccc([N+](=O)[O-])cc1	n
CCCCCCCCCCCCCCCC(=O)NC(C)C	n
O=C(NNc1nc2cc3c(cc2s1)OCO3)c1cccc(F)c1	17.8µM
CC(=O)Nc1ccc(Oc2ccccc2)cc1	n
Cc1cc(C)cc(N(CC(=O)Nc2ccccc2C(=O)N2CCOCC2)S(C)(=O)=O)c1	n
COC(=O)N1CCC[C@@]2(CCN(C(c3ccccc3)c3ccccc3)C2)C1	n
COc1ccc(-n2c(C)cc(/C=C3/SC(=S)N(C)C3=O)c2C)cc1	n

Screens as filed in PubChem.
